Assay results from PubChem BioAssay AID1159580 (chemical genetic matrix, 2015).
Out of some 5,500 compounds screened, about 2,000 (36%) were called active. About 18% were inconclusive and are not listed. No stated cut-off is given here; in the data, active means normalized growth mostly below about 0.91 (no sharp cut-off); inconclusive means no clear call, values can overlap the other calls; inactive means mostly above about 0.92. Some of the results follow.

Assay: chemical genetic growth profiling, strain panel (AID 1159580);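 further: tested at 20 µM; growth read once vehicle control cultures reached saturation at 30 °C; 1 = growth at the plate median or of vehicle wells; lower values mean less growth of the strain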
Conditions: growth OD

Measured: normalized growth

NC(=O)N/N=C\c1ccc([N+](=O)[O-])o1
inactive: S. cerevisiae deletion strains, locus YJR066W, strain TOR1, hits give low values 0.911 | S. cerevisiae deletion strains, locus YKL009W, strain mrt4, hits give low values 0.979 | S. cerevisiae deletion strains, locus YKL068W, hits give low values 0.994 | S. cerevisiae deletion strains, locus YKL085W, strain MDH1 (second series), hits give low values 0.987 | S. cerevisiae deletion strains, locus YKL085W, strain MDH1, hits give low values 0.987 | S. cerevisiae deletion strains, locus YKL160W, strain elf1, hits give low values 0.983 | S. cerevisiae deletion strains, locus YKL190W, strain CNB1, hits give low values 1.02 | S. cerevisiae deletion strains, locus YKR001C, strain vps1, hits give low values 0.95 | S. cerevisiae deletion strains, locus YKR026C, strain gcn3, hits give low values 1 | S. cerevisiae deletion strains, locus YKR091W, strain srl3, hits give low values 0.991 | S. cerevisiae deletion strains, locus YLL001W, strain dnm1, hits give low values 0.995 | S. cerevisiae deletion strains, locus YLL026W, hits give low values 0.999 | S. cerevisiae deletion strains, locus YLL041C, strain sdh2, hits give low values 0.995 | S. cerevisiae deletion strains, locus YLR027C, strain aat2, hits give low values 1 | S. cerevisiae deletion strains, locus YLR039C, strain RIC1, hits give low values 1.03 | S. cerevisiae deletion strains, locus YLR058C, strain SHM2, hits give low values 0.994 | S. cerevisiae deletion strains, locus YLR102C, strain apc9, hits give low values 0.984 | S. cerevisiae deletion strains, locus YLR113W, strain HOG1, hits give low values 1 | S. cerevisiae deletion strains, locus YLR221C, strain rsa3, hits give low values 0.975 | S. cerevisiae deletion strains, locus YLR258W, strain gsy2, hits give low values 0.998 | S. cerevisiae deletion strains, locus YLR262C, strain YPT6 (second series), hits give low values 1.01 | S. cerevisiae deletion strains, locus YLR262C, strain YPT6, hits give low values 1.03 | S. cerevisiae deletion strains, locus YLR268W, strain sec22, hits give low values 0.969 | S. cerevisiae deletion strains, locus YLR320W, strain mms22, hits give low values 0.98 | S. cerevisiae deletion strains, locus YLR330W, strain CHS5, hits give low values 0.998 | S. cerevisiae deletion strains, locus YLR342W, strain FKS1 (second series), hits give low values 1.03 | S. cerevisiae deletion strains, locus YLR342W, strain FKS1, hits give low values 1 | S. cerevisiae deletion strains, locus YLR357W, strain rsc2, hits give low values 0.97 | S. cerevisiae deletion strains, locus YLR370C, strain arc18, hits give low values 0.997 | S. cerevisiae deletion strains, locus YLR371W, strain rom2, hits give low values 0.986 | S. cerevisiae deletion strains, locus YLR384C, strain iki3, hits give low values 1.01 | S. cerevisiae deletion strains, locus YLR418C, strain cdc73, hits give low values 0.904 | S. cerevisiae deletion strains, locus YML016C, strain PPZ1, hits give low values 1 | S. cerevisiae deletion strains, locus YML032C, strain rad52, hits give low values 0.938 | S. cerevisiae deletion strains, locus YML120C, strain ndi1, hits give low values 1.02 | S. cerevisiae deletion strains, locus YML124C, strain tub3, hits give low values 0.993 | S. cerevisiae deletion strains, locus YMR058W, strain fet3, hits give low values 0.961 | S. cerevisiae deletion strains, locus YMR078C, strain ctf18, hits give low values 0.994 | S. cerevisiae deletion strains, locus YMR125W, strain sto1, hits give low values 0.993 | S. cerevisiae deletion strains, locus YMR129W, hits give low values 1 | S. cerevisiae deletion strains, locus YMR205C, strain PFK2, hits give low values 1.02 | S. cerevisiae deletion strains, locus YMR223W, strain ubp8, hits give low values 0.97 | S. cerevisiae deletion strains, locus YMR231W, strain pep5, hits give low values 0.993 | S. cerevisiae deletion strains, locus YMR307W, strain GAS1, hits give low values 1.01 | S. cerevisiae deletion strains, locus YNL067W, strain RPL9B, hits give low values 1.01 | S. cerevisiae deletion strains, locus YNL071W, strain lat1, hits give low values 0.99 | S. cerevisiae deletion strains, locus YNL128W, strain TEP1, hits give low values 1.03 | S. cerevisiae deletion strains, locus YNL153C, strain GIM3, hits give low values 1.01 | S. cerevisiae deletion strains, locus YNL183C, strain NPR1, hits give low values 0.919 | S. cerevisiae deletion strains, locus YNL209W, strain ssb2, hits give low values 0.994 | S. cerevisiae deletion strains, locus YNL233W, strain BNI4, hits give low values 0.998 | S. cerevisiae deletion strains, locus YNL248C, strain rpa49, hits give low values 0.967 | S. cerevisiae deletion strains, locus YNL250W, strain rad50, hits give low values 0.97 | S. cerevisiae deletion strains, locus YNL271C, strain bni1, hits give low values 0.999 | S. cerevisiae deletion strains, locus YNL298W, strain CLA4, hits give low values 0.986 | S. cerevisiae deletion strains, locus YNL307C, strain MCK1, hits give low values 0.995 | S. cerevisiae deletion strains, locus YNL322C, strain KRE1 (second series), hits give low values 0.997 | S. cerevisiae deletion strains, locus YNR049C, strain mso1, hits give low values 0.995 | S. cerevisiae deletion strains, locus YNR052C, strain pop2, hits give low values 0.989 | S. cerevisiae deletion strains, locus YOL006C, strain TOP1, hits give low values 1.06 | S. cerevisiae deletion strains, locus YOL012C, strain htz1 0.96 | S. cerevisiae deletion strains, locus YOL147C, strain pex11, hits give low values 0.988 | S. cerevisiae deletion strains, locus YOR001W, strain rrp6, hits give low values 1.01 | S. cerevisiae deletion strains, locus YOR061W, strain CKA2, hits give low values 0.994 | S. cerevisiae deletion strains, locus YOR069W, strain VPS5, hits give low values 1 | S. cerevisiae deletion strains, locus YOR070C, strain gyp1, hits give low values 0.998 | S. cerevisiae deletion strains, locus YOR080W, strain dia2, hits give low values 1.01 | S. cerevisiae deletion strains, locus YOR083W, strain WHI5, hits give low values 0.963 | S. cerevisiae deletion strains, locus YOR106W, strain vam3, hits give low values 0.983 | S. cerevisiae deletion strains, locus YOR136W, strain idh2, hits give low values 0.984 | S. cerevisiae deletion strains, locus YOR144C, strain elg1, hits give low values 0.989 | S. cerevisiae deletion strains, locus YOR184W, strain ser1, hits give low values 0.989 | S. cerevisiae deletion strains, locus YOR231W, strain MKK1, hits give low values 0.95 | S. cerevisiae deletion strains, locus YOR265W, strain rbl2, hits give low values 0.996 | S. cerevisiae deletion strains, locus YOR270C, strain vph1, hits give low values 0.972 | S. cerevisiae deletion strains, locus YOR290C, strain snf2, hits give low values 0.986 | S. cerevisiae deletion strains, locus YOR316C, strain cot1, hits give low values 0.992 | S. cerevisiae deletion strains, locus YPL051W, strain arl3, hits give low values 0.966 | S. cerevisiae deletion strains, locus YPL078C, strain atp4, hits give low values 0.991 | S. cerevisiae deletion strains, locus YPL106C, strain sse1, hits give low values 0.956 | S. cerevisiae deletion strains, locus YPL240C, strain hsp82, hits give low values 1.01 | S. cerevisiae deletion strains, locus YPL241C, strain CIN2, hits give low values 1.01 | S. cerevisiae deletion strains, locus YPL256C, strain CLN2, hits give low values 0.982 | S. cerevisiae deletion strains, locus YPR119W, strain clb2, hits give low values 0.987 | S. cerevisiae deletion strains, locus YPR141C, strain kar3, hits give low values 0.993 | S. cerevisiae deletion strains, locus YPR163C, strain tif3, hits give low values 0.992 | S. cerevisiae deletion strains, locus YPR167C, strain met16, hits give low values 0.987 | S. cerevisiae deletion strains, strain wtn01, hits give low values 0.97 | S. cerevisiae strains, strain wild type, hits give low values 1.03
